Test results: PubChem BioAssay (Tox21)
Results filed as inconclusive are left out. Activity calls are given as the source filed them. Unless noted, the call rests on the fitted dose curve; in most records, active means well fitted curve in the direction sought with a large enough effect in the repeat runs; inconclusive means weak or mixed curves; inactive means no such curve, though single readings can be large; an effect the other way counts as inactive or inconclusive.

Columns and labels:
[1] = qHTS assay to identify aromatase inhibitors - cell viability counter screen (AID 743084); details: MCF-7 aro ERE viability, CellTiter-Fluor, 24 h; series mostly up to 70.3 µM;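 further: cells stimulated with testosterone during compound exposure; nearly all actives have a fitted effect of over 55% in size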; further: potency means the concentration at half of the fitted maximal effect
[2] = molecular target: Aryl hydrocarbon receptor (Homo sapiens) (UniProt P35869); test: qHTS assay to identify small molecule that activate the aryl hydrocarbon receptor (AhR) signaling pathway (AID 743085); details: HepG2 AhR-luc (HG2L7.5c1), luciferase, 24 h; series mostly up to 70.3 µM; further: nearly all actives have a fitted effect of over 15% in size; further: potency means the concentration at half of the fitted maximal effect;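 on activation: HG2L7.5c1 human HepG2 liver cells with stably integrated DRE-driven firefly reporter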
Sequence of Aryl hydrocarbon receptor (Homo sapiens) (P35869 whole entry, looked up): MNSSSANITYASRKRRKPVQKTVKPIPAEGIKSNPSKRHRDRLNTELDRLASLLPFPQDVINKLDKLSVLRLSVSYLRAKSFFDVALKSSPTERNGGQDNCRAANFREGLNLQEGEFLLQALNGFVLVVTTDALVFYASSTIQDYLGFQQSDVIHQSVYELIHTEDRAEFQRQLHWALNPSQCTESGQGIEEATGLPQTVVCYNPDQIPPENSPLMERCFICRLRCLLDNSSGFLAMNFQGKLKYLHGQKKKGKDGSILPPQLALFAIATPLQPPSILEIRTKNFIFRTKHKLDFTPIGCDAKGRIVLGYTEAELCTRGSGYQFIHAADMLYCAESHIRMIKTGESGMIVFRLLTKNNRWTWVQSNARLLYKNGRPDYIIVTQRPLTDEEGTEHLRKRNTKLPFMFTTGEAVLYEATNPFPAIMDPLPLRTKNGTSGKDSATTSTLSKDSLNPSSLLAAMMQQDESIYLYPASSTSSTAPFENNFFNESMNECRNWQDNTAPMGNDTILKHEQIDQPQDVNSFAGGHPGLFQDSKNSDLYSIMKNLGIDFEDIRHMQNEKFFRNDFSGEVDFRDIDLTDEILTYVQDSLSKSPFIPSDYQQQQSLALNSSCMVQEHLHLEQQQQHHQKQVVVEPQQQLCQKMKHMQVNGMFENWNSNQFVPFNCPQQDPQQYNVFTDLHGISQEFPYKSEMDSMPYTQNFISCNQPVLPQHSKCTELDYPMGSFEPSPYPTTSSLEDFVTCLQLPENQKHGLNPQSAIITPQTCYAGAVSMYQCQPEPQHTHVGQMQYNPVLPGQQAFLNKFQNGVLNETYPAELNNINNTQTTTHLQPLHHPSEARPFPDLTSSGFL
Method in brief: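 AhR agonist activity is inferred from enhanced light output of a DRE-controlled firefly luciferase reporter in HepG2 cells, measured with ONE-Glo following 24 h treatment at 37C.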

[3] = qHTS assay to identify small molecule that activate the aryl hydrocarbon receptor (AhR) signaling pathway - cell viability counter screen (AID 743086); details: HepG2-AhR-luc viability, CellTiter-Fluor, 24 h; series mostly up to 70.3 µM; further: nearly all actives have a fitted effect of over 45% in size; further: potency means the concentration at half of the fitted maximal effect
Method in brief: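 Cytotoxicity counter screen: CellTiter-Fluor signal (30 min, 37 C) in 4000 HepG2 cells/well carrying the DRE-luciferase reporter, following 24 h compound exposure at 37 C.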

[4] = molecular target: Peroxisome proliferator-activated receptor gamma (Homo sapiens) (UniProt P37231); test: qHTS assay to identify small molecule agonists of the peroxisome proliferator-activated receptor gamma (PPARg) signaling pathway (AID 743094; active means well fitted activation curve with a large enough effect in the signal ratio in the repeat runs, not every such curve was filed as active; the % refers to the signal ratio); details: HEK293H PPARg-UAS-bla, beta-lactamase FRET ratio, 17 h; series mostly up to 57 µM
Sequence of Peroxisome proliferator-activated receptor gamma (Homo sapiens) (P37231 whole entry, looked up): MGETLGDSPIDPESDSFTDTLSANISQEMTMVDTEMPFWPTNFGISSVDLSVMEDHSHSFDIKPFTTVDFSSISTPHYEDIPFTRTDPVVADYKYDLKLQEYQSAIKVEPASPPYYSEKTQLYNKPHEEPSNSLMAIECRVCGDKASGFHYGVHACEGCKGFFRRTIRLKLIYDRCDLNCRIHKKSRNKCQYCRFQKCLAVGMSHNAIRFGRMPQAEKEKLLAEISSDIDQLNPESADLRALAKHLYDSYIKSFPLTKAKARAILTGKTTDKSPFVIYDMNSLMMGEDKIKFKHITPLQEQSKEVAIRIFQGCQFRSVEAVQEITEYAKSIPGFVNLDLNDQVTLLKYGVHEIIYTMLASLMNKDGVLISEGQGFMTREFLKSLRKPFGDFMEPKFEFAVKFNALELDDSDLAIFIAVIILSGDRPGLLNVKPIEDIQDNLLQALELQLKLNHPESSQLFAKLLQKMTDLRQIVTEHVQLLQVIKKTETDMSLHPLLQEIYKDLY
Method in brief: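 Fluorescence-based beta-lactamase readout in HEK293H PPARg UAS-bla cells after 17 h compound exposure (37C) and 1 h B/G FRET substrate incubation at room temperature.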

[5] = qHTS assay for small molecule agonists of the antioxidant response element (ARE) signaling pathway (AID 743202; active means well fitted activation curve with a large enough effect in the signal ratio in the repeat runs, not every such curve was filed as active; the % refers to the signal ratio; further: potency means the concentration at half of the fitted maximal effect); details: HepG2 ARE-bla reporter, beta-lactamase FRET, 16 h; series mostly up to 73.3 µM
Method in brief: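 Beta-lactamase reporter activity, read as fluorescence intensity, reflects ARE/Nrf2 pathway induction in HepG2 cells after 16 h compound exposure at 37 C; substrate loading was 2 h at room temperature.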

[6] = qHTS assay for small molecule agonists of the antioxidant response element (ARE) signaling pathway - cell viability counter screen (AID 743203; calls by dose curve; further: nearly all actives have a fitted effect of over 55% in size; further: potency means the concentration at half of the fitted maximal effect); details: ARE-bla HepG2 viability, CellTiter-Glo luminescence, 16 h; series mostly up to 73.3 µM
Method in brief: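 Parallel cytotoxicity read-out for the ARE-bla screen: HepG2 reporter cells, 16 hrs with compounds, then CellTiter-Glo luminescence.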

[7] = qHTS assay for small molecule activators of the heat shock response signaling pathway - cell viability counter screen (AID 743209); details: HSE-bla HeLa viability, CellTiter-Glo luminescence, 5 h; series mostly up to 62.6 µM; further: nearly all actives have a fitted effect of over 50% in size; further: potency means the concentration at half of the fitted maximal effect
Method in brief: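 To flag cytotoxic compounds, HSE-bla HeLa cells plated at 1500 cells/well were dosed for 5 h at 37 C, followed by the reporter FRET read and then CellTiter-Glo, with luminescence recorded 30 min after reagent addition.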

[8] = qHTS assay to identify small molecule antagonists of the peroxisome proliferator-activated receptor gamma (PPARg) signaling pathway - cell viability counter screen (AID 743194); details: PPARg-bla HEK293H viability, CellTiter-Glo luminescence, 17 h, co-treated with 50 nM rosiglitazone; series mostly up to 62.6 µM; further: nearly all actives have a fitted effect of over 55% in size; further: potency means the concentration at half of the fitted maximal effect
Method in brief: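 Viability was measured as CellTiter-Glo luminescence in GeneBLAzer PPARg UAS-bla HEK293H cells. These cells had been exposed 17 h at 37 C to compounds together with rosiglitazone at 50 nM final, with the beta-lactamase readout taken in the same wells.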

Measured: Potency

CC(C)COC(=O)OCN1C(=O)CN(CCN2CC(=O)N(COC(=O)OCC(C)C)C(=O)C2)CC1=O
inactive: [1] | [2] | [3] | [4]

CN(C)CCc1c[nH]c2ccc(Cn3cncn3)cc12
inactive: [1] | [2] | [3] | [4]

C[C@H](O)CN(C)C
inactive: [1] | [2] | [3] | [4]

N[C@H](CO)C(=O)O
inactive: [1] | [2] | [3] | [4]

Cc1cccc(C)c1NC(=O)C1CCCCN1C (configuration not stated)
inactive: [1] | [2] | [3] | [4]

COC1=C(OC)C(=O)C(C/C=C(\C)CC/C=C(\C)CC/C=C(\C)CC/C=C(\C)CC/C=C(\C)CC/C=C(\C)CC/C=C(\C)CC/C=C(\C)CC/C=C(\C)CCC=C(C)C)=C(C)C1=O
inactive: [1] | [2] | [3] | [4]

CO/N=C(\C(=O)N[C@@H]1C(=O)N2C(C(=O)O)=C(CSc3nc(C)c(CC(=O)O)s3)CS[C@H]12)c1csc(N)n1
inactive: [1] | [2] | [3] | [4]

CC(=O)OCC(=O)[C@@]1(O)CC[C@H]2[C@@H]3C[C@H](C)C4=CC(=O)C=C[C@]4(C)[C@H]3[C@@H](O)C[C@@]21C
inactive: [1] | [2] | [3] | [4]

CC(=O)OCC1=C(C(=O)O)N2C(=O)[C@@H](NC(=O)Cc3ccccc3)[C@H]2SC1
inactive: [1] | [2] | [3] | [4]

CC/C(=C(/CC)c1ccc(OP(=O)(O)O)cc1)c1ccc(OP(=O)(O)O)cc1
inactive: [1] | [2] | [3] | [4]

CC(=O)OCC(=O)[C@@]1(O)CC[C@H]2[C@@H]3CCC4=CC(=O)CC[C@]4(C)C3=CC[C@@]21C
inactive: [1] | [2] | [3] | [4]

O=C[C@H](O)[C@@H](O)[C@@H](O)[C@H](O)CO
inactive: [1] | [2] | [3] | [4]

CS(=O)(=O)c1ccc([C@@H](O)[C@@H](COC(=O)CN)NC(=O)C(Cl)Cl)cc1
inactive: [1] | [2] | [3] | [4]

NC(=O)C1c2ccccc2CCc2ccccc21
inactive: [1] | [2] | [3] | [4]

C=CC(N)CCC(=O)O (configuration not stated)
inactive: [1] | [2] | [3] | [4]

CCN(CC)CCNC(=O)c1ccc(NS(C)(=O)=O)cc1
inactive: [1] | [2] | [3] | [4]

CC/C=C\C/C=C\C/C=C\C/C=C\C/C=C\C/C=C\CCC(=O)O
inactive: [1] | [2] | [3] | [4]

NCC1CCC(C(=O)O)CC1 (configuration not stated)
inactive: [1] | [2] | [3] | [4]

CC(C)(C)C(=O)OCC(=O)[C@H]1CC[C@H]2[C@@H]3CCC4=CC(=O)CC[C@]4(C)[C@H]3CC[C@]12C
inactive: [1] | [2] | [3] | [4]

O=S(=O)(O)CC(S)CS (configuration not stated)
inactive: [1] | [2] | [3] | [4]

O=P(O)(O)OP(=O)(O)OP(=O)(O)O
inactive: [1] | [2] | [3] | [4]

CCCCCCCCCCCCCCCC(=O)OC[C@H](COP(=O)([O-])OCC[N+](C)(C)C)OC(=O)CCCCCCCCCCCCCCC
inactive: [1] | [2] | [3] | [4]

COC(=O)[C@H]1[C@H]2C[C@H]3c4[nH]c5ccccc5c4CCN3C[C@H]2CC[C@@H]1O
active: [2] 18.8 µM
inactive: [1] | [3] | [4]

OCC1(CO)COC(C(Cl)(Cl)Cl)OC1
inactive: [1] | [2] | [3] | [4]

CC(C)CCC[C@@H](C)[C@H]1CC[C@H]2[C@@H]3CC=C4C[C@@H](O)CC[C@]4(C)[C@H]3CC[C@]12C
inactive: [1] | [2] | [3] | [4]

Nc1cc(Cl)c(NC2=NCCN2)c(Cl)c1
inactive: [1] | [2] | [3] | [4]

CNC(=O)C[C@@H](N)C(=O)N[C@@H](C(=O)N[C@@H]1C(=O)N2[C@@H]1SC(C)(C)[C@@H]2C(=O)O)c1ccc(O)cc1
inactive: [1] | [2] | [3] | [4]

CC[N+](CC)(CC)CCC(O)(c1ccccc1)C1CCCCC1 (configuration not stated)
inactive: [1] | [2] | [3] | [4]

CC[C@@H](C)[C@H](N)C(=O)O
inactive: [1] | [2] | [3] | [4]

CC[C@H]1OC(=O)C[C@@H](O)[C@H](C)[C@@H](O[C@@H]2O[C@H](C)[C@@H](O)[C@H](N(C)C)[C@H]2O)[C@@H](CCN2C[C@H](C)C[C@H](C)C2)C[C@@H](C)C(=O)/C=C/C(C)=C/[C@@H]1CO[C@@H]1O[C@H](C)[C@@H](O)[C@@H](OC)[C@H]1OC
inactive: [1] | [2] | [3] | [4]

O=C1CC[C@@H](C(=O)N[C@H]2C[C@@H]2c2ccccc2)N1
inactive: [1] | [2] | [3] | [4]

OCCCNc1ccccc1
inactive: [1] | [2] | [3] | [4]

CCC(=O)OC(OP(=O)(CCCCc1ccccc1)CC(=O)N1C[C@H](C2CCCCC2)C[C@H]1C(=O)O)C(C)C (some centres not stated)
inactive: [1] | [2] | [3] | [4]

CC(=NCc1ccccc1)c1ccccc1O
inactive: [1] | [2] | [3] | [4]

O=C1C2CC3CC1CC(O)(C3)C2
inactive: [1] | [2] | [3] | [4]

CC[C@H](C)C(=O)O[C@H]1CCC=C2C=C[C@H](C)[C@H](CC[C@@H]3C[C@@H](O)CC(=O)O3)[C@H]21
inactive: [1] | [2] | [3] | [4]

CN[C@H](CC(C)C)C(=O)N[C@H]1C(=O)N[C@@H](CC(N)=O)C(=O)N[C@H]2C(=O)N[C@H]3C(=O)N[C@H](C(=O)N[C@@H](C(=O)O)c4cc(O)cc(O)c4-c4cc3ccc4O)[C@H](O)c3ccc(c(Cl)c3)Oc3cc2cc(c3O[C@@H]2O[C@H](CO)[C@@H](O)[C@H](O)[C@H]2O[C@H]2C[C@](C)(N)C(O)[C@H](C)O2)Oc2ccc(cc2Cl)[C@H]1O (some centres not stated)
inactive: [1] | [2] | [3] | [4]

N=C(N)n1cccn1
inactive: [1] | [2] | [3] | [4]

CCCCCCCCCC(=O)NO
inactive: [1] | [2] | [3] | [4]

Cc1ccc(C(C)(C)c2ccc(C)cc2)cc1
inactive: [1] | [2] | [3] | [4]

CCCCCCCCCCCCCC(=O)OCC(COP(=O)([O-])OCC[N+](C)(C)C)OC(=O)CCCCCCCCCCCCC (configuration not stated)
inactive: [1] | [2] | [3] | [4]

O=C(CCCN1CCN2CCCC2C1)c1ccc(F)cc1 (configuration not stated)
inactive: [1] | [2] | [3] | [4]

CCCC(CCC)C(=O)OC1C[C@H]2CC[C@@H](C1)[N+]2(C)C (some centres not stated)
inactive: [1] | [2] | [3] | [4]

N#Cc1c(N(CC(=O)O)CC(=O)O)sc(C(=O)O)c1CC(=O)O
inactive: [1] | [2] | [3] | [4]

CCN1CCCC1CNC(=O)c1cc(S(=O)(=O)CC)ccc1OC (configuration not stated)
inactive: [1] | [2] | [3] | [4]

CC(C)OC(=O)Nc1ccc2nc(-c3cscn3)[nH]c2c1
active: [2] 6.68 µM
inactive: [1] | [3] | [4]

C=C1[C@@H]2CC[C@@H](C2)C1(C)C
inactive: [1] | [2] | [3] | [4]

C=CCN1C(=O)C(CC(C)C)NC1=S (configuration not stated)
inactive: [1] | [2] | [3] | [4]

CC(C)C[C@H](NC(=O)[C@@H](COC(C)(C)C)NC(=O)[C@H](Cc1ccc(O)cc1)NC(=O)[C@H](CO)NC(=O)[C@H](Cc1c[nH]c2ccccc12)NC(=O)[C@H](Cc1cnc[nH]1)NC(=O)[C@@H]1CCC(=O)N1)C(=O)N[C@@H](CCCN=C(N)N)C(=O)N1CCC[C@H]1C(=O)NNC(N)=O
inactive: [1] | [2] | [3] | [4]

c1ccc2cc3c4ccccc4c4ccccc4c3cc2c1
active: [5] 1.94 µM

O=C(N[C@H](CO)[C@H](O)c1ccc([N+](=O)[O-])cc1)C(Cl)Cl
inactive: [1] | [2] | [3] | [6] | [7]

CCOc1ccc([N+](=O)[O-])cc1
active: [1] 55.3 µM | [7] 44.3 µM
inactive: [2] | [3]

CN(C[C@@H](CC[N+]12CCC(C3CCCCC3)(CC1)CC2)c1ccc(Cl)c(Cl)c1)C(=O)c1cc(C(F)(F)F)cc(C(F)(F)F)c1
active: [1] 61.1 µM | [3] 54.5 µM | [8] 54.9 µM | [6] 30.6 µM | [7] 24.5 µM
inactive: [2]

CN(C)CCC(O)(c1ccccc1)c1ccccc1Cl (configuration not stated)
inactive: [1] | [2] | [4]

CC12CCC(C[N+](C)(CCC[N+](C)(C)C)C1)C2(C)C (configuration not stated)
inactive: [1] | [2] | [4]

C=CC1=C(C(=O)O)N2C(=O)[C@@H](NC(=O)/C(=N\O)c3csc(N)n3)[C@H]2SC1 (stereo in doubt)
inactive: [1] | [2] | [4]

C[C@@H]1C(=O)NC2=Nc3cccc(Cl)c3CN21
inactive: [1] | [2] | [4]

CO/N=C(\C(=O)N[C@@H]1C(=O)N2C(C(=O)O)=C(C[N+]3(C)CCCC3)CS[C@H]12)c1csc(N)n1
inactive: [1] | [2] | [4]

O=C1CCC/C=C\CCCCCCCCCC1
inactive: [1] | [2] | [3] | [8] | [5] | [6] | [7]

CCC[C@@H]1C[C@@H](C(=O)N[C@@H]([C@H]2O[C@H](SC)[C@H](OP(=O)(O)O)[C@@H](O)[C@H]2O)[C@H](C)Cl)N(C)C1
inactive: [1] | [2] | [4]
